Sm TGR inh – qHTS Assay for the Inhibitors of Schistosoma Mansoni Peroxiredoxins. Potency, µM (titrated, usually from 114 µM), hits mostly inhibitors. hit rate 3% among 360,000. AID 485364, 2010. purified TGR, DTNB reduction, TNB absorbance 405 nm. Schistosoma mansoni thioredoxin glutathione reductase (TGR), Q962Y6; further: nearly all actives have a fitted effect of over 60% in size
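First, TGR (20 nM dispensed) and NADPH were mixed with compound. Second, a 15 min room-temperature incubation followed. Third, further NADPH and then DTNB were added to start the reaction. Finally, TNB absorbance was monitored kinetically.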
Shiga toxin inh – A qHTS for Small Molecule Inhibitors of Shiga Toxin; hit rate 9.2% among 290,000; inhibition, % at 38.7 µM; Vero cells, Shiga toxin protein synthesis inhibition reporter; in the data active means inhibition mostly above about 28%, no sharp cut-off; inactive means mostly below about 43%
CHX counter – Cycloheximide Counterscreen for Small Molecule Inhibitors of Shiga Toxin | cell reporter, cycloheximide protein synthesis inhibition counterscreen | max response, % | hit rate 12% among 300,000 | AID 2314, 2010; in the data active means max response mostly above about 13%, no sharp cut-off; inactive means mostly below about 14%; further: read at 38.3 µM for the half of the compounds with a filed dose
NS1 inh – qHTS Assay for Inhibitors of Influenza NS1 Protein Function. Potency, µM (series often up to 46.1 µM). hit rate 0.4% among 270,000. AID 2326, 2010; calls by dose curve; further: actives are rising curves; nearly all actives have a fitted effect of over 50% in size
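In this qHTS, NS1 from influenza A is expressed in budding yeast, where it slows growth. Cells are switched from glucose to 2% galactose medium (pH 6.0, -URA), treated with compound, and growth recovery is read at OD600.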
Pf growth 96h – Primary qHTS for delayed death inhibitors of the malarial parasite plastid, 96 hour incubation; Potency, µM (titrated, usually from 28.7 µM), most hits filed as inhibitors; AID 504834, 2011; hit rate 6.9% among 320,000; P. falciparum luciferase reporter growth, 96 h
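P. falciparum expressing integrated firefly luciferase grown in erythrocytes (2% hematocrit, 0.05% parasitemia final) with compounds for 96 hours at 37 C, 5% CO2. Growth inhibition read as loss of luminescence after adding luciferase detection reagent.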
Pf growth 48h – Primary qHTS for delayed death inhibitors of the malarial parasite plastid, 48 hour incubation; P. falciparum luciferase growth in erythrocytes, 48 h; Potency, µM (titrated, usually from 28.7 µM), usual class: inhibitors; hit rate 5.9% among 310,000; AID 504832, 2011
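Growth was read as firefly luciferase luminescence after a 48 h, 37 C, 5% CO2 exposure of compounds to reporter-bearing P. falciparum cultures (0.1% parasitemia, 2% hematocrit final) in Albumax-supplemented RPMI 1640.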
Flu NS1 inh – Assay for Inhibitors of Influenza NS1 Protein Function: Hit Validation; shares compounds with NS1 inh; influenza NS1 function cell assay, 15-point titration; activity change, negative = inhibition, % at 32.9 µM; 1,400 tested, under 10 active; AID 492980, 2010; calls by dose curve
PR8 titer – Assay for Inhibitors of Influenza NS1 Protein Function: Influenza virus replication assay in MDCK cells infected with virus A/PR/8/34; AID 504647, 2011; hit rate 30% among 95; virus titer (log TCID50), log10 TCID50 at 5 µM; MDCK infected influenza A/PR/8/34, virus titer TCID50; hits give low values; shares compounds with NS1 inh; call rule not given here
Hits are given with their value; - = inactive; ? = inconclusive; . = no result given; [ ] = another dose, or the depositor's remark. Shown are actives, neighbours in structure and some others; about 21% of the full set was active somewhere. Unless noted, the call rests on the fitted dose curve; in most records, active means well fitted curve in the direction sought with a large enough effect; inconclusive means small, poorly fitted or top-dose-only effect, or another doubt; inactive means no such curve, though single readings can be large; an effect the other way counts as inactive or inconclusive.

SMILES | Sm TGR inh | Shiga toxin inh | CHX counter | NS1 inh | Pf growth 96h | Pf growth 48h | Flu NS1 inh | others
Clc1ccccc1Cc1cn2cc(-c3ccccc3)nc2s1 | - | . | . | . | . | . | .
N#Cc1ccc(NC(=O)COC(=O)C2=COCCO2)cc1 | - | - | - | - | -[5.75 µM] | - | .
Cc1ccc(CNC(=O)c2cc(=O)c3cc(C)c(C)cc3o2)cc1 | - | . | . | . | . | . | .
CCOc1ccccc1NC(=O)NNS(=O)(=O)c1cc(OC)ccc1OC | - | - | - | - | - | - | .
Cc1ccn(S(=O)(=O)c2ccc(N3CCCC3=O)cc2)n1 | - | - | - | - | ? | - | .
COc1cc(/C=N\Nc2nc3ccccc3[nH]2)cc(OC)c1OC | - | - | 33.9 | 2.82µM | ? | 0.165µM | -
Cc1ccc(-n2c(=O)c3sc4ccccc4c3n(C)c2=O)cc1F | - | . | . | . | . | . | .
Cc1c(C(=O)Nc2cccc(Cl)c2)oc2ccc(S(=O)(=O)N3CCC4(CC3)OCCO4)cc12 | - | - | - | 11µM | - | - | -
CC(C)C[C@@H](COc1ccccc1)N1CCN(C)CCC1=O | - | - | - | - | - | - | .
OCCC1CN(Cc2cccn2-c2ncccn2)CCN1C1CCCC1 (centres undefined) | - | - | - | - | ? | - | .
COc1ccc(CNC(=O)CN2C(=O)CSc3ccc(S(=O)(=O)N(C)C)cc32)cc1 | - | . | . | . | . | . | .
CCOc1ccc(-n2c(SCC(=O)N3CCCc4ccccc43)nc3c([nH]c4ccccc43)c2=O)cc1 | - | . | . | . | . | . | .
COc1cc(/C=N/n2c(-c3ccc4c(c3)NC(=O)CO4)csc2=Nc2cccc(C)c2)ccc1O | - | 38 | 33 | 11µM | 4.7µM | ? | - | PR8 titer=-
COc1cccc(-c2noc(COc3cccc(C)c3C)n2)c1 | - | . | . | . | . | . | .
CCCc1nc2ccccc2c(=O)n1-c1c(C)n(C)n(-c2ccccc2)c1=O | - | - | - | 4.47µM | . | - | -
CCOC(=O)C1=C(CSc2nc(-c3ccccc3)ccc2C#N)OC(N)=C(C#N)C1c1cccnc1 (centres undefined) | - | 92.3 | 41.7 | 10µM | ? | . | -
N=c1c(C(=O)NCc2ccco2)cc2c(=O)n3ccccc3nc2n1Cc1ccc(Cl)cc1 | - | - | - | 7.94µM | 2.33µM | 10.4µM | -
COc1cccc(CNC(=O)CCn2cccn2)c1 | - | . | . | . | . | . | .
O=C(Nc1ccc(O)c(-c2nc3ccccc3o2)c1)C1(c2ccc([N+](=O)[O-])cc2)CCCC1 | - | - | - | 8.9µM | ? | 7.4µM | -
CCOC(=O)C1=C(C)N(CCCCCC(=O)O)C(=O)NC1c1ccccc1Cl (centres undefined) | - | - | - | ? | - | - | -
O=C(CSc1nc2c(c(=O)[nH]1)CCC2)Nc1ccccc1Cl | - | - | - | - | - | - | .
COc1cccc(NC(=S)N2CCc3cc(OC)c(OC)cc3C2COc2ccc3c(C)cc(=O)oc3c2)c1 (centres undefined) | - | - | - | 8.9µM | ? | 5.2µM | -
COc1ccc(Cl)cc1NC(=O)N1CCC(CN2CCCCCC2)CC1 | - | . | . | . | . | . | .
O=[N+]([O-])c1ccc(N2CCN(S(=O)(=O)c3ccccc3[N+](=O)[O-])CC2)cc1NCc1cccnc1 | - | - | - | 14µM | 10µM | 8.3µM | -
CCOC(=O)C1=C(C)NC2=C(C(=O)CCC2)C1c1cn(Cc2ccc(Cl)cc2Cl)nc1-c1ccccc1 (centres undefined) | - | - | - | ? | 0.74µM | 0.12µM | - | PR8 titer=-
Cc1ccc(S(=O)(=O)C/N=C(/NC(=S)N(c2ccccc2)c2ccccc2)c2ccccc2)cc1 | ? | 50 | 22 | 10µM | ? | . | ?

Bioassay records deposited in PubChem by National Center for Advancing Translational Sciences (NCATS).
